# Experimental data as given in PubChem BioAssay AID1626 (SRMLSC, 2009).
# The campaign covered roughly 220,000 compounds. About 2,000 (0.91%) were called active. Not shown: some 2% with an inconclusive outcome. Cut-off read from the data, not from the text of the source: inconclusive = inhibition above about 80% without an active follow-up result; inactive = below that; test concentration not stated here. Only a sample is shown. Potency and affinity values are given separately.
# Experiment: M. tuberculosis H37Rv growth inhibitors, H37Rv strain (AID 1626);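 note: bacteria incubated seven days before Alamar blue readout; 0% = bacteria only wells and 100% = bacteria with antibiotic wells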
# Settings: active compounds read high, concentration not given here
row,SMILES,inhibition
1,CCCCc1ccc(NC(=O)COc2ccc(C(=O)Nc3ccccc3C)cc2)cc1,73.6% (inactive)
2,Cc1ccc(OCC(=O)Nc2ccccc2F)cc1C,2.33% (inactive)
3,O=C(N/N=C/c1ccccc1C(F)(F)F)c1ccc(O)cc1,-4.67% (inactive)
4,CCOc1ccc(/C=C/C2=NNC(=O)CC2)cc1,-3.64% (inactive)
5,CCCn1c(N2CCC(Cc3ccccc3)CC2)nc2c1c(=O)[nH]c(=O)n2C,12.4% (inactive)
6,CCCCn1c(N2CCC(Cc3ccccc3)CC2)nc2c1c(=O)[nH]c(=O)n2C,46.5% (inactive)
7,Oc1c(Br)cc(Cl)cc1C=Nc1ccc(N2CCOCC2)cc1,7.51% (inactive)
8,O=S(=O)(CCn1cccc1)CCn1cccc1,8.4% (inactive)
9,COc1cc(/C=N/NC(=O)c2c(-c3ccccc3)noc2C)cc(OC)c1OC,-3.6% (inactive)
10,COc1ccc(CNC(=O)COC(=O)CCc2nc3ccccc3c(=O)[nH]2)cc1,5.36% (inactive)
11,CN1C[C@@H]2C(c3ccc(C(F)(F)F)cc3)C3(c4ccccc4)CC2(C3)[C@H]1c1ccccc1 (stereo partly drawn),2.02% (inactive)
12,FC(F)(F)c1ccc(CN2C[C@@H]3C(c4ccc(C(F)(F)F)cc4)C4(c5cccnc5)CC3(C4)[C@H]2c2ccccc2)cc1 (stereo partly drawn),9.04% (inactive)
13,CN1C[C@@H]2C(c3ccccc3)C3(c4cccnc4)CC2(C3)[C@H]1c1ccccc1 (stereo partly drawn),1.01% (inactive)
14,c1ccc(C2[C@H]3CN(CC4CCCCC4)[C@H](c4ccccc4)C34CC2(c2ccccc2)C4)cc1 (stereo partly drawn),6.4% (inactive)
15,FC(F)(F)c1ccc(CN2C[C@@H]3C(c4ccc(Cl)nc4)C4(c5ccccc5)CC3(C4)[C@H]2c2ccccc2)cc1 (stereo partly drawn),7.77% (inactive)
16,FC(F)(F)c1ccc(C2[C@H]3CN(CC4CCCCC4)[C@H](c4ccccc4)C34CC2(c2cccnc2)C4)cc1 (stereo partly drawn),19.8% (inactive)
17,CCOC(=O)Cn1nc(C)n(-c2ccc(C(C)C)cc2)c1=O,1.38% (inactive)
18,CCCc1nc2c(sc3nc4c(cc32)COC(C)(C)C4)c(=O)n1CCN(C)C,-6.58% (inactive)
19,Cc1ccccc1Nc1c(-c2ccc(N3CCOCC3)cc2)nc2cnccn12,-3.6% (inactive)
20,CC[C@H](CO)Nc1nc(Nc2cccc(Cl)c2)c2ncn(C(C)C)c2n1,15.3% (inactive)
21,CC(C)C[C@H](CO)Nc1nc(Nc2cccc(Cl)c2)c2ncn(C(C)C)c2n1,28.8% (inactive)
22,CCN(CC)S(=O)(=O)c1cccc(C(=O)N[C@H](C(=O)NCc2ccc(Cl)cc2)C(C)C)c1,6.08% (inactive)
23,COc1cc(C(=O)NCC(C)C)c([N+](=O)[O-])cc1OC,3.27% (inactive)
24,CCCCOc1ccc(Br)cc1CSC(=N)N,2.99% (inactive)

row,SMILES,inhibition
1,CCCOc1ccc(Br)cc1CSC(=N)N,-1.31% (inactive)
2,CCCCC(=O)Nc1nnc(C2=COCCO2)o1,2.42% (inactive)
3,O=C(NCc1ccccc1)c1ccc2c(c1)OCCO2,-7.22% (inactive)
4,CC(=O)Nc1nnc(C2=COCCO2)o1,0.04% (inactive)
5,O=C(Nc1nnc(C2=COCCO2)o1)c1ccc(S(=O)(=O)N2CCCCC2)cc1,78.6% (inactive)
6,O=C(Nc1nnc(C2=COCCO2)o1)c1ccc(S(=O)(=O)N2CCOCC2)cc1,7.6% (inactive)
7,N#CCCN(CCC#N)S(=O)(=O)c1ccc(C(=O)Nc2nnc(C3=COCCO3)o2)cc1,-6.19% (inactive)
8,O=C(Nc1nnc(C2=COCCO2)o1)c1ccc(S(=O)(=O)N2CCCC2)cc1,-3.71% (inactive)
9,CCCC(=O)Nc1nnc(-c2ccc3c(c2)OCCO3)o1,57.4% (inactive)
10,Cc1ccc(/C=N/NC(=O)c2cccnc2)s1,-7.82% (inactive)
11,O=C(Nc1ccc(F)cc1)c1ccc(S(=O)(=O)N2CCOCC2)o1,-14.1% (inactive)
12,COC(C[C@@H](O)C[C@@H](O)COCc1ccccc1)OC,-11.1% (inactive)
13,Cn1c(SCC(=O)N2CCCc3ccccc32)nc2cccnc21,4.22% (inactive)
14,O=C(Nc1nnc(-c2cccnc2)s1)c1cccs1,-11.7% (inactive)
15,CC(C)(Oc1ccc(Cl)cc1)C(=O)OCn1nnc2ccccc2c1=O,62.5% (inactive)
16,CC(=O)c1c(C(C)=O)c(C)n(-c2cccc([N+](=O)[O-])c2)c1C,-7.09% (inactive)
17,COc1ccc(-n2c(C)cc(C(=O)CCl)c2C)cc1,-6.35% (inactive)
18,Cc1cc(C)c(S(=O)(=O)N(C)CC(=O)NCc2ccccn2)c(C)c1,-8.63% (inactive)
19,CCn1ccnc1CN(C)Cc1cn(C)nc1-c1ccccc1F,-1.63% (inactive)
20,COc1cccc(/C=N/n2c(SC)nnc2-c2ccccc2)c1OC,-6.45% (inactive)
21,Cc1ccc(CN(C(=O)Cc2cccs2)C(C(=O)NC2CCCC2)c2ccncc2)cc1 (stereo not drawn),7.49% (inactive)
22,O=C(Nc1ccc(S(=O)(=O)Nc2ccc(Cl)cc2)cc1)C1CCCO1 (stereo not drawn),5.71% (inactive)
23,O=C(NCc1ccc(Cl)cc1)c1ccc(CNc2c(N3CCOCC3)c(=O)c2=O)cc1,87.6% (inactive)
24,CC(=O)c1ccc(NC(=O)c2ccc(CNc3c(N4CCCC4)c(=O)c3=O)cc2)cc1,2.39% (inactive)

row,SMILES,inhibition
1,Cc1cc(C)cc(NC(=O)c2ccc(CNc3c(N4CCOCC4)c(=O)c3=O)cc2)c1,12.3% (inactive)
2,O=C(NCc1ccc(Cl)cc1)c1ccc(CNc2c(N3CCCC3)c(=O)c2=O)cc1,4.26% (inactive)
3,COc1cc2c(cc1NC(=O)CSc1nnc(Cc3cccs3)n1Cc1ccco1)oc1ccccc12,7.99% (inactive)
4,CC(C)c1ccc(NC(=O)Cn2cccc2C2=NC(c3ccccc3)CO2)cc1 (stereo not drawn),-2.83% (inactive)
5,COc1ccc(C(CCN)Cc2ccccc2)cc1 (stereo not drawn),1.28% (inactive)
6,O=S1(=O)CCN(OCc2ccc(F)cc2Cl)CC1,-5.47% (inactive)
7,CCOc1cc(C)nc(Oc2ccc(=O)[nH]n2)n1,-1.8% (inactive)
8,Cc1ccc(-c2csc(=Nc3cccnc3)n2CCCN2CCCC2=O)cc1C,8.37% (inactive)
9,Cc1ccc(C)c2c1[nH]c1ccccc12,-8.26% (inactive)
10,c1ccc2c(c1)[nH]c1cnccc12,-1.77% (inactive)
11,CC(C)CCNC1=CC(=O)CC(c2ccccc2)C1 (stereo not drawn),-3.24% (inactive)
12,CNCCOc1ccccc1OC(C)C,4.14% (inactive)
13,O=C(O)c1ccc(C(=O)O)c(C(=O)c2ccccc2)c1,4.19% (inactive)
14,Cc1nn(Cc2ccc(F)cc2Cl)c(C)c1[N+](=O)[O-],5.81% (inactive)
15,Cn1c(-c2sc(=S)n(-c3ccccc3)c2N)nc2ccccc21,-12.8% (inactive)
16,N#Cc1c(N)n(CCc2ccc(F)cc2)c2nc3ccccc3nc12,7.97% (inactive)
17,CCOc1ccc(-n2c(N)c(-c3nc4ccccc4n3C)c3nc4ccccc4nc32)cc1,70.5% (inactive)
18,Cc1nc2ccccc2n1CCc1ccccc1,-7.4% (inactive)
19,CCN(CC)C(=O)C1=C(C)NC(=O)NC1c1ccccc1F (stereo not drawn),-2.9% (inactive)
20,COc1ccc(NC(=O)C(C)N2c3cccc4cccc(c34)S2(=O)=O)cc1OC (stereo not drawn),-6.4% (inactive)
21,CCC(=O)NC(=S)Nc1cccc(NC(=O)c2ccccc2Cl)c1,8.67% (inactive)
22,N#C/C(=C\c1ccc(C(=O)O)cc1)S(=O)(=O)c1cc(Br)ccc1Br,17% (inactive)
23,CCn1c(SCC(=O)O)nnc1-c1cccnc1,-5.44% (inactive)
24,CC1CN(c2ncnc3c2c(-c2ccccc2)cn3-c2ccc(F)cc2)CC(C)O1 (stereo not drawn),8.16% (inactive)

row,SMILES,inhibition
1,CCOC(=O)c1sc2nc(N3CCOCC3)c3c(c2c1N)CC(C)(C)N(C)C3,-3.62% (inactive)
2,CN1Cc2c(N3CCOCC3)nc3sc(C(=O)c4ccccc4)c(N)c3c2CC1(C)C,8.23% (inactive)
3,Cc1ccccc1OCCNc1cc(N2CCN(CCO)CC2)ccc1[N+](=O)[O-],27.5% (inactive)
4,O=C(NCc1ccccc1)c1nc2c(nnn2Cc2cccc(Cl)c2)c(=O)[nH]1,-4.36% (inactive)
5,COC(=O)C1CCN(C(=O)c2sc3nc(-c4ccc(F)cc4)cn3c2C)CC1,6.16% (inactive)
6,CCC(=Nc1ccccc1OC)C1=C(O)CC(c2ccccc2)CC1=O (stereo not drawn),6.17% (inactive)
7,CCCC(=Nc1ccccc1OC)C1=C(O)CC(c2ccccc2)CC1=O (stereo not drawn),2.17% (inactive)
8,CN(CC(=O)Nc1ccc(S(=O)(=O)N2CCCC2)cc1)CC(=O)Nc1cccc(F)c1,2.32% (inactive)
9,O=C1CC(c2cccs2)Cc2nc(NCC3CCCO3)ncc21 (stereo not drawn),-8.23% (inactive)
10,Cc1nc2ccccc2c(=O)n1NC(=O)/C=C/c1ccccc1Cl,-8.45% (inactive)
11,Cn1c(COc2ccccc2)nnc1SCC(=O)NNC(=O)C1CCCCC1,-10.3% (inactive)
12,O=C(O)CSc1nnc(COc2cccc3ccccc23)n1Cc1ccccc1,-1.72% (inactive)
13,CCn1c(COc2cccc3ccccc23)nnc1SCC(N)=O,-13.4% (inactive)
14,COc1cccc(OCc2nnc(SCC(=O)OC3CCCCC3)n2C)c1,6.41% (inactive)
15,COc1cccc(C(c2nnnn2CS(=O)(=O)c2ccc(C)cc2)N2CCN(C)CC2)c1OC (stereo not drawn),-6.9% (inactive)
16,CN1CCN(CC#CC(C)(O)C2CC3C=CC2C3)CC1 (stereo not drawn),8.02% (inactive)
17,CCN(c1ccccc1)S(=O)(=O)c1ccc(Cl)c(C(=O)OCC(=O)NC(=O)C(C)C)c1,-9.03% (inactive)
18,Cc1ccc(OC(=O)c2ccc3snnc3c2)cc1,68.6% (inactive)
19,CC(C)(C)c1ccc(OC(=O)c2ccc3nsnc3c2)cc1,29.5% (inactive)
20,COc1ccc2[nH]c(=O)c(CN(C(=O)c3cccnc3)c3ccccc3C)cc2c1,-2.62% (inactive)
21,O=C(Nc1ccc(NC(=O)c2ccccn2)cc1)C(=O)Nc1ccc2c(c1)OCCO2,1.18% (inactive)
